Results filed as inconclusive are left out. Calls of active or inactive are those of the source. The call rests on the fitted dose curve; in most records, active means well fitted curve in the direction sought with a large enough effect in the repeat runs; inconclusive means weak or mixed curves; inactive means no such curve, though single readings can be large; an effect the other way counts as inactive or inconclusive.
How the values were obtained:
[1] = qHTS RealTime-Glo MT Cell Viability Assay in HepG2 cells - 32 hour (AID 1224877); details: RealTime-Glo luminescence; series mostly up to 76.8 µM; further: nearly all actives have a fitted effect of over 55% in size
Outline: (§1)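 Tox21 10K library screened in qHTS format on HepG2 cells carrying RealTime-Glo reagents. Compounds were added after a 5 h preincubation, and the luminescent signal from continuous culture was measured repeatedly during 40 h treatment.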

[2] = A CellTox Green Cytotoxicity Assay to monitor cytotoxicity in HepG2 cells - 24 hour (AID 1224878); details: CellTox Green fluorescence; series mostly up to 76.8 µM; further: nearly all actives have a fitted effect of over 45% in size
Outline: (§2)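 Read-out is fluorescence of a cyanine dye excluded from live cells that stains DNA of dead HepG2 cells, with signal proportional to cytotoxicity. Plates were read at 0, 8, 16, 24, 32 and 40 h after compound addition.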

[3] = A CellTox Green Cytotoxicity Assay to monitor cytotoxicity in HepG2 cells - 40 hour (AID 1224879); details: CellTox Green fluorescence; series mostly up to 76.8 µM; further: nearly all actives have a fitted effect of over 40% in size
Outline: as §2

[4] = qHTS RealTime-Glo MT Cell Viability Assay in HEK293 cells - 0 hour (AID 1224880); details: RealTime-Glo luminescence; series mostly up to 76.8 µM; further: top concentration of the series differs between compounds; nearly all actives have a fitted effect of over 45% in size
Outline: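 Cells were seeded together with NanoLuc luciferase and a prosubstrate that viable cells reduce to a luciferase substrate. After a 5 h incubation at 37 C/5% CO2, compounds were added and luminescence was measured repeatedly during 40 h of treatment.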

[5] = A CellTox Green Cytotoxicity Assay to monitor cytotoxicity in HEK293 cells - 32 hour (AID 1224881); details: CellTox Green fluorescence; series mostly up to 76.8 µM; further: nearly all actives have a fitted effect of over 40% in size
Outline: (§3)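 Nonlytic real-time cytotoxicity: HEK293 + CellTox Green reagent plated, 5 h preincubation, pintool compound addition (23 nL in DMSO), 37 C for 40 h, fluorescence measured at successive time points.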

[6] = A CellTox Green Cytotoxicity Assay to monitor cytotoxicity in HepG2 cells - 0 hour (AID 1224882); details: CellTox Green fluorescence; series mostly up to 76.8 µM; further: nearly all actives have a fitted effect of over 35% in size
Outline: as §2

[7] = A CellTox Green Cytotoxicity Assay to monitor cytotoxicity in HepG2 cells - 32 hour (AID 1224883); details: CellTox Green fluorescence; series mostly up to 76.8 µM; further: nearly all actives have a fitted effect of over 50% in size
Outline: as §2

[8] = A CellTox Green Cytotoxicity Assay to monitor cytotoxicity in HEK293 cells - 8 hour (AID 1224884); details: CellTox Green fluorescence; series mostly up to 76.8 µM; further: nearly all actives have a fitted effect of over 35% in size
Outline: as §3

[9] = qHTS RealTime-Glo MT Cell Viability Assay in HepG2 cells - 16 hour (AID 1224885); details: RealTime-Glo luminescence; series mostly up to 76.8 µM; further: nearly all actives have a fitted effect of over 50% in size
Outline: as §1

[10] = qHTS RealTime-Glo MT Cell Viability Assay in HEK293 cells - 24 hour (AID 1224886); details: RealTime-Glo luminescence; series mostly up to 76.8 µM; further: top concentration of the series differs between compounds; nearly all actives have a fitted effect of over 50% in size
Outline: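 Luminescence generated by NanoLuc from substrate produced by living HEK293 cells served as the viability signal. Each value reflects the reading at its stated time point during continuous 40 h compound exposure at 37 C.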

Measured: Potency

OCCN1CCOCC1
inactive: all assays above

CN1CCOC(c2ccccc2)c2ccccc2C1 (stereo unspecified)
inactive: all assays above

Cc1c(Cl)cccc1Cl
inactive: all assays above

CCC(=O)CC
inactive: all assays above

CC(O)CC(C)O (stereo unspecified)
inactive: all assays above

CCOC(=O)CC1(C)OCC(C)O1 (stereo unspecified)
not listed: [6]
inactive: all other assays above

CC(=O)CC(=O)Nc1ccc(C)cc1C
inactive: all assays above

CCCC(CC)c1ccccc1 (stereo unspecified)
inactive: all assays above

Cc1ccc(C)c([N+](=O)[O-])c1
not listed: [6]
inactive: all other assays above

Cc1ccnc(N)c1
inactive: all assays above

CC1=C(C(=O)O)N2C(=O)[C@@H](NC(=O)[C@H](N)c3ccccc3)[C@H]2SC1
inactive: all assays above

CO[Si](CCCn1c(=O)n(CCC[Si](OC)(OC)OC)c(=O)n(CCC[Si](OC)(OC)OC)c1=O)(OC)OC
inactive: all assays above

CN(C)CCCCl
inactive: all assays above

CCCSSCCC
inactive: all assays above

CC(CO)(CO)CO
inactive: all assays above

Cc1ccc(N)cc1S(=O)(=O)O
inactive: all assays above

O=C1CCCCO1
inactive: all assays above

[O-][n+]1cccc(/C(Cl)=N/OC[C@@H](O)CN2CCCCC2)c1
inactive: all assays above

C=CC(=O)OCC1CCCO1 (stereo unspecified)
inactive: all assays above

C=CC/C=C/C
inactive: all assays above

NCCOCCN
inactive: all assays above

Cc1c(C(=O)c2c[nH]n(C)c2=O)ccc(S(C)(=O)=O)c1C1=NOCC1
not listed: [6]
inactive: all other assays above

NCC1(Cc2noc(=O)[nH]2)CCCCC1
not listed: [6]
inactive: all other assays above

COC(=O)CCCCC(CCSS/C(CCO)=C(\C)N(C=O)Cc1cnc(C)nc1N)SC(C)=O (stereo unspecified)
inactive: all assays above
